Screening data: PubChem BioAssay, National Center for Advancing Translational Sciences (NCATS)
Sampled rows, rich in hits. Any-hit rate of the full collection: about 1.4%.
EPAC1 antagonist: EPAC1 (human) antagonism; Potency, µM (doses to about 115 µM), for inactives: top-dose activity change, negative = inhibition, hits mostly inhibitors; AID 720709; O95398; EPAC1 GEF assay, Rap1b-BODIPY-GDP exchange fluorescence; hit rate 0.14% among 360,000;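 further: plate controls were vehicle for no effect and positive control for full effect; nearly all actives have a fitted effect of over 50% in size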
Target sequence (O95398 whole entry, looked up): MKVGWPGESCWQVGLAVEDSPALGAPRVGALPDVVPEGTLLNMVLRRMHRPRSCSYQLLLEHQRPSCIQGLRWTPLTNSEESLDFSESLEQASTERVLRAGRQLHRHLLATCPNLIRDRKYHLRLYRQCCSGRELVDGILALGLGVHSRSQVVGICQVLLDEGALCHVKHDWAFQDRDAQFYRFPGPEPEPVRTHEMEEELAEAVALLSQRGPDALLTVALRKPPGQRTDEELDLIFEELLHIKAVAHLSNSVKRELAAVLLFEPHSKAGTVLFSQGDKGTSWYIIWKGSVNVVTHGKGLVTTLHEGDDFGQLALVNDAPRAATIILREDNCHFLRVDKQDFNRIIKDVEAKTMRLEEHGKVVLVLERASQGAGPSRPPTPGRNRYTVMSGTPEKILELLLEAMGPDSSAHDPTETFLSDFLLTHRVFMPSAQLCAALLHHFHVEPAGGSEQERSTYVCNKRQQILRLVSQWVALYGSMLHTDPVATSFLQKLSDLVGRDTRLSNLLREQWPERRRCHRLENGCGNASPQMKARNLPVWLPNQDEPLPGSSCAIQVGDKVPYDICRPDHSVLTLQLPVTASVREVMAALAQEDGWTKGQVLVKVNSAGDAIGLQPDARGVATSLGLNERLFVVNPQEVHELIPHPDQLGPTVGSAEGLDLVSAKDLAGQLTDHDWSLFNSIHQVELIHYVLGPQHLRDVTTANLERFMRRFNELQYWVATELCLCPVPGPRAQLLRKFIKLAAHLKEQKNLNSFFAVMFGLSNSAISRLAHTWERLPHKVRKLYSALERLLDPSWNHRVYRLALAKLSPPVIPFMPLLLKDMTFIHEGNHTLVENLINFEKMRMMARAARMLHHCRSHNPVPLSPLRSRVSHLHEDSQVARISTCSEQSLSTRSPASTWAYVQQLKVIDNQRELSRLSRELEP
EPAC1 agonist: agonists of human EPAC1; O95398; EPAC1 agonist qHTS, biochemical assay; response scale: 100% = response to 6.5 mM cAMP; Potency, µM (titrated, usually from 154 µM), inactives show top-dose activation, usual class: activators; hit rate 0.073% among 360,000; further: nearly all actives have a fitted effect of over 60% in size
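Compounds were pinned as a concentration titration into mixtures of EPAC1 (100 nM), BODIPY-GDP-loaded Rap1B (250 nM) and GDP (50 uM). After 5 min at room temperature, fluorescence was followed for 30 min; activity was scaled to 6.5 mM cAMP.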
USP1 inh: blocks the human USP1/UAF1 deubiquitinase complex; Potency, µM (highest dose often 57.1 µM), for the others: top-dose activity change, negative = inhibition, hits mostly inhibitors; recombinant USP1/UAF1, Ub-Rhodamine cleavage fluorescence; hit rate 0.23% among 390,000; AID 743255; O94782; further: on the % scale 0 is the no-effect control and ±100 the full control effect; nearly all actives have a fitted effect of over 60% in size
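In this screen, compounds sit with the deubiquitinase complex (1nM) for 15 min at room temperature before Ub-Rho is added at 150nM final. Fluorescence rise is then followed for 6 reads every 60 seconds.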
EPAC2 agonist: EPAC2 (human) agonism; Q8WZA2; EPAC2 activation, biochemical qHTS; response scale: 100% = 6.5 mM cAMP response; Potency, µM (series often up to 154 µM), for the others: at the highest dose activation, usual class: activators; hit rate 0.079% among 360,000; AID 720711; further: nearly all actives have a fitted effect of over 50% in size
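Each well held 100 nM EPAC2, 250 nM RAP1B-BODIPY-GDP and 50 uM GDP. Fluorescence, read at 5-min intervals to 30 min, was referenced to a 6.5 mM cAMP positive control.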
BRCA1 expr up: activators of BRCA1 expression. MCF7-BRCA1-FFLuc reporter, luminescence, 48 h; response scale: scaled: vehicle 0%, 10 µM genistein 100%. Potency, µM (titrated, usually from 46.1 µM), without a hit: at the top dose activation, most hits filed as activators. hit rate 1.1% among 380,000. AID 624202; further: nearly all actives have a fitted effect of over 80% in size
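MCF7-BRCA1-FFLuc cells, 2000/well in phenol-red-free MEM, attached 2 h then treated 48 h at 37 C. Luciferase luminescence read 15 min after reagent; normalized to genistein maximum activation (10microM) and DMSO, concentration-response fitted.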
EPAC2 antagonist: EPAC2 (human) antagonism. Q8WZA2. EPAC2 GEF exchange of Rap1B-BODIPY-GDP, fluorescence. Potency, µM (series often up to 114 µM), for the others: at the highest dose activity, negative = inhibition, usual class: inhibitors. hit rate 0.18% among 360,000; further: on the % scale 0 is the no-effect control and ±100 the full control effect; nearly all actives have a fitted effect of over 45% in size
Active calls of the source: *; ? = inconclusive; / = no result shown. The call rests on the fitted dose curve; in most records, active means well fitted curve in the direction sought with a large enough effect; inconclusive means small, poorly fitted or top-dose-only effect, or another doubt; inactive means no such curve, though single readings can be large; an effect the other way counts as inactive or inconclusive. Potency means the concentration at half of the fitted maximal effect.

SMILES	EPAC1 antagonist	EPAC1 agonist	USP1 inh	EPAC2 agonist	BRCA1 expr up	EPAC2 antagonist
C[C@@H](C(O)c1ccccc1)N(C)C(=O)CCc1ccccc1 (stereo not given in full)	-5%	9%	-19%	2%	0%	15%
CCCCn1cnc2c(oc3nc4c(cc32)CCCC4)c1=O	-25%	0%	10%	4%	55%	-9%
COc1cc2c3nnc(-c4ccc(F)cc4)c-3cn(Cc3ccccc3)c2cc1OC	47%	-24%	32µM*	-1%	-9%	29%
CC(C)C(=O)Nc1nnc(NC(=S)Nc2ccccc2)s1	0%	-7%	-16%	-3%	10µM*	4%
Cc1cccc(S(=O)(=O)NC(=O)C2(C)CCN2C(=O)c2sccc2C)c1 (stereo not given)	-1%	7%	/	9%	6%	22%
CCC(C(=O)Nc1c(C)cc(C)cc1C)N1CCCCCC1 (stereo not given)	7%	-5%	-15%	0%	18%	-4%
O=C(NN=Cc1ccccc1O)c1cccc([N+](=O)[O-])c1	-26%	2%	-21%	3%	-112%	-5%
O=C(COc1ccc(F)cc1)Nc1nc2c(s1)CCCC2	-13%	8%	-12%	-2%	13µM*	-7%
CC(=O)Cn1cnc2c(cnn2-c2ccc(C)c(C)c2)c1=O	7%	6%	-28%	5%	5µM*	-3%
Cc1cccc(-c2ncc(S(=O)(=O)C(C)(C)C)c(N)n2)c1	-9%	11%	1%	2%	5µM*	1%
CN(Cc1ccc(F)cc1)C(=O)CCc1nnc(-c2ccccc2)o1	0%	-18%	-20%	-3%	14µM*	-2%
COCCNC(=O)C1CC(c2ccc([N+](=O)[O-])cc2)=NO1 (stereo not given)	-2%	1%	?	10%	9%	6%
